Experimental data as given in PubChem BioAssay (NCI).
Compounds without any hit were thinned out: in the full panel of roughly 83,000, 20% have a hit.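 Negative percent growth values reflect cell death: -40 means 40% of the cells present at the start died, and -100 means all died.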 A number with no mark means an inactive call. Active and inactive are the calls of the source. Rule for the calls: active = growth percent below 10; inactive = the rest.

How the values were obtained:
Experiment in all cases: NCI-60 one-dose screen, 48 h (100 = growth as untreated, 0 = no growth, -100 = all killed)
Settings in all cases: 10 µM unless noted
SR leukemia = tested on: SR leukemia
RPMI-8226 leukemia = tested on: RPMI-8226 leukemia
OVCAR-8 ovarian = tested on: OVCAR-8 ovarian
OVCAR-5 ovarian = tested on: OVCAR-5 ovarian
OVCAR-4 ovarian = tested on: OVCAR-4 ovarian
SK-OV-3 ovarian = tested on: SK-OV-3 ovarian
IGROV1 ovarian = tested on: IGROV1 ovarian
OVCAR-3 ovarian = tested on: OVCAR-3 ovarian
HS 578T breast = tested on: HS 578T breast
NCI/ADR-RES ovarian = tested on: NCI/ADR-RES ovarian
T-47D breast = tested on: T-47D breast
MDA-MB-435 melanoma = tested on: MDA-MB-435 melanoma
SW-620 colon = tested on: SW-620 colon
MCF7 breast = tested on: MCF7 breast
HCT-116 colon = tested on: HCT-116 colon
HCC-2998 colon = tested on: HCC-2998 colon
KM12 colon = tested on: KM12 colon
BT-549 breast = tested on: BT-549 breast

Row | Structure (SMILES) | growth (SR leukemia) | growth (RPMI-8226 leukemia) | growth (OVCAR-8 ovarian) | growth (OVCAR-5 ovarian) | growth (OVCAR-4 ovarian) [%] | growth (SK-OV-3 ovarian) [%] | growth (IGROV1 ovarian) | growth (OVCAR-3 ovarian) | growth (HS 578T breast) [%] | growth (NCI/ADR-RES ovarian) [%] | growth (T-47D breast) | growth (MDA-MB-435 melanoma) | growth (SW-620 colon) | growth (MCF7 breast) | growth (HCT-116 colon) | growth (HCC-2998 colon) | growth (KM12 colon) | growth (BT-549 breast)
1 | S=C(Cc1ccc2c(c1)CCCC2)N1CCOCC1 | 94.7% | 112% | 104% | 99.2% | 96.6 | 98.2 | 101% | 107% | 115 | 105 | 80.2% | 101% | 114% | 94.3% | 87.6% | 98% | 106% | 
2 | CC1(C)CC[C@]2(C(=O)N3CCOCC3)CC[C@]3(C)C(=CC[C@@H]4[C@@]5(C)CC[C@H](OC(=O)c6cccnc6)C(C)(C)[C@@H]5CC[C@]43C)[C@@H]2C1 | 53.7% | 35.5% | 76.6% | 75.5% | 60.7 | 88.2 | 69.7% | 53.2% |  | 89.9 | 54.7% | 70.2% | 45.4% | 67.4% | 31.8% | 58.7% | 53.5% | 72.3%
3 | CCCCCCCC/C=C\CCCCCCCCOc1ccccc1CC(=O)NCC[N+](C)(C)C | 23.6% | 56.1% | 64.4% | 25% | 78.7 | 81.9 | 28.9% | 83.2% | 91.8 |  | 94.4% | 95.6% | 69.5% | 73% | 65.8% | 33.7% | 36.4% | 77.4%
4 | CCOc1ccccc1-c1cc(-c2cccs2)c(C#N)c(=O)[nH]1 | 77.4% | 91.2% | 95% | 94.6% | 39.2 | 98.7 | 66.7% | 99.7% |  | 76.7 | 26.7% | 31.2% | 80.9% | 37.1% | 92.3% | 92.2% | 83.9% | 85.6%
5 | C=CC(=O)Nc1cccc(Oc2nccc(Nc3nnc(C4CC4)s3)n2)c1 | 58.3% | 56% | 91.4% | 98.7% | 101 | 112 | 93.6% | 89.5% |  | 96.8 | 95% | 99.5% | 93.3% | 82% | 101% | 102% | 97.5% | 101%
6 | C=C1C(=O)O[C@H]2[C@H]1CC/C(COC(=O)C(=O)c1c[nH]c3ccccc13)=C\CC[C@@]1(C)O[C@@H]21 | 1.82% (active) | -29.8% (active) | -6.78% (active) | -5.59% (active) | 17.9 | 85.1 | -69.8% (active) | -82.2% (active) | 10.7 |  | -56.8% (active) | -59.4% (active) | -64.9% (active) | -16.9% (active) | -88.6% (active) | -79.5% (active) | -56.5% (active) | -67.3% (active)
7 | Cn1c2c(c3ccc(Cl)c(Cl)c31)C(C#N)C1(CCNCC1)NC2=O (stereo not drawn) | 13.6% | 14.2% | 67.8% | 62.1% | 53.5 | 68.7 | -19.3% (active) | 48.1% | 35.1 | 68.5 | 46.8% | 5.97% (active) | 30.5% | -12.3% (active) | 13% | -17.8% (active) | 31.7% | 
8 | Clc1cccc(Cl)c1/C=C/c1cc(/C=C/c2c(Cl)cccc2Cl)[nH]n1 | 24.7% | 21.8% | 31.1% | 33.4% | 54.6 | 44.4 | 48% | -16.5% (active) | 45.5 |  | 57% | -50% (active) | 18.2% | 20.9% | 15.5% | 35.1% | 24.9% | 30.7%
9 | Cc1cc(NCc2cc(Nc3ccnc4cc(Cl)ccc34)ccc2F)nc(N2CCN(c3ccccc3)CC2)n1 | -24.6% (active) | 42.8% | 58.8% | 92.6% | 46.2 | 55.1 | 41.6% | 5.88% (active) |  | 56.5 | 24.5% | 38.8% | 46.1% | 23.9% | 1.74% (active) | 28.2% | 69.2% | 70.1%
